# Compound activity from PubChem BioAssay.
# Giardia FBPA inh – Giardia lamblia aldolase inhibition; A8B2U2; hit rate 0.71% among 290,000; Potency, µM (highest dose often 59.6 µM), most hits filed as inhibitors; purified Giardia FBPA; also: nearly all actives have a fitted effect of over 55% in size
#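 Giardia FBPA (40 nM reagent) was preincubated 10 min at RT with compound (up to 57.5 uM final), then substrate plus GAPDH/TPI/NAD/arsenate coupling system with diaphorase/resazurin was added; resorufin fluorescence (525/598 nm) was read after 20 min.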
# TbPYK inhibitor – T. brucei pyruvate kinase inhibition; TbPYK enzyme, Kinase-Glo Plus ATP luminescence, 45 min; Potency, µM (highest dose often 76.8 µM), hits mostly inhibitors; hit rate 0.12% among 410,000; also: nearly all actives have a fitted effect of over 50% in size
#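 ADP (130 uM final) triggers the TbPYK reaction after compound addition; incubation is 45 min at room temperature. Kinase-Glo Plus is then added and luminescence imaged. Normalized data are fitted to concentration-effect curves.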
# Shiga inhibitor – inhibitors of Shiga toxin in Vero cells; inhibition, % at 38.7 µM; AID 2315; hit rate 9.2% among 290,000; Vero cells, Shiga toxin protein synthesis inhibition reporter; in the data active = inhibition mostly above about 28%, no sharp cut-off; inactive = mostly below about 43%
# LmPK inhibitor – inhibitors of Leishmania mexicana pyruvate kinase; hit rate 0.37% among 290,000; Potency, µM (top dose mostly 57.5 µM), usual class: inhibitors; purified LmPK, Kinase-Glo ATP luminescence, 1 h; AID 1721; Q27686
# Target sequence (Q27686 whole entry, looked up): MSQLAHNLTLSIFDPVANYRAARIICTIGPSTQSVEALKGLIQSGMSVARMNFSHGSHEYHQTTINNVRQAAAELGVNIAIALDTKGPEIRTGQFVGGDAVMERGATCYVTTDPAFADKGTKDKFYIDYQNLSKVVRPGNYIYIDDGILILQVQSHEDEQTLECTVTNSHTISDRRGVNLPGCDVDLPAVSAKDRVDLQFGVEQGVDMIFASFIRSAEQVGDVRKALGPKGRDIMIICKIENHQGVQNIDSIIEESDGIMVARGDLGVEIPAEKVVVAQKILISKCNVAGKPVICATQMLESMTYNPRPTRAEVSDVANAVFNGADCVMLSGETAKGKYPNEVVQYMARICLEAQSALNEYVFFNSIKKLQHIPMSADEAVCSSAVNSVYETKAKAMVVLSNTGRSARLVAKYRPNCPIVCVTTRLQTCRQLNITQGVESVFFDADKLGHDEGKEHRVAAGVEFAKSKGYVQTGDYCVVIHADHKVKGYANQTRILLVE
#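 Purified LmPK (0.1 nM) converted ADP (0.1 mM) to ATP with PEP (0.5 mM) in imidazole buffer pH 7.2 with KCl and MgCl2, 1 h at room temperature. ATP was read by Kinase-Glo luminescence; data normalized to uninhibited and no-enzyme controls.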
# CHX counter – counter-screen for Shiga toxin inhibitors: cycloheximide protein synthesis inhibition; max response, %; hit rate 12% among 300,000; cell reporter, cycloheximide protein synthesis inhibition counterscreen; in the data active = max response mostly above about 13%, no sharp cut-off; inactive = mostly below about 14%; also: read at 38.3 µM for the half of the compounds with a filed dose
# Sm TGR block – S. mansoni TGR enzyme inhibition | Q962Y6 | purified TGR, DTNB reduction, TNB absorbance 405 nm | hit rate 3% among 360,000 | Potency, µM (series often up to 114 µM), hits mostly inhibitors; also: nearly all actives have a fitted effect of over 60% in size
#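 First, TGR (20 nM dispensed) and NADPH were mixed with compound. Second, a 15 min room-temperature incubation followed. Third, further NADPH and then DTNB were added to start the reaction. Finally, TNB absorbance was monitored kinetically.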
# Numbers stand for hits; . = inactive; ? = inconclusive; / = no result shown; [ ] = another dose, or the depositor's remark. Shown is part of a subset that was picked to be rich in hits. Unless noted, calls follow the shape of the dose curve; as a rule, active = well fitted curve in the direction sought with a large enough effect; inconclusive = small, poorly fitted or top-dose-only effect, or another doubt; inactive = no such curve, though single readings can be large; an effect the other way counts as inactive or inconclusive.
SMILES,Giardia FBPA inh,TbPYK inhibitor,Shiga inhibitor,LmPK inhibitor,CHX counter,Sm TGR block
Cc1noc(C)c1CSCC(=O)Nc1nc2ccccc2s1,/,.,.,.,21,.
C=CCSc1nc2ccccc2n1C(=O)/C=C/c1ccc(OC)c(OC)c1,.,.,.,.,.,.
CCOC(=O)C1=C(O)c2ccccc2C(=O)/C1=C\c1ccc(C)cc1,?,?,.,.,.,3.55µM
CCCc1nc(SCC(=O)Nc2nnc(CC)s2)c2c(=O)n(C)c(=O)n(C)c2n1,.,.,.,.,.,.
O=C(NC(=S)Nc1ccccc1[N+](=O)[O-])c1ccccc1,?,.,96,.,45,?
CC1(C)CC(=O)C=C(NC2=CC3OC(c4ccccc4)OCC3OC2=O)C1 (stereo not given),.,.,.,.,.,20µM
CCCCOc1cccc(NC(=O)CSc2nccn2C)c1,.,.,.,.,8.8,.
CCOc1cc(C2NN=C(c3ccc(C)cc3)S2)ccc1O (stereo not given),.,.,94.1,.,30.0,.
Cc1ccccc1C(=O)NCCCNC(=O)c1ccccn1,.,.,.,.,.,.
COC(=O)c1cc(NS(=O)(=O)c2ccc3c(c2)OCCO3)ccc1Cl,/,.,/,/,/,.
COc1ccccc1N1CCN(C(=O)Cc2ccc(Cl)cc2)CC1,.,.,.,.,17,.
CCCn1cnc2c(oc3ccccc32)c1=O,.,.,39,.,29,.
O=C(CSCc1ccccc1Cl)N1CCN(c2ccc(Cl)cc2)CC1,/,.,/,/,/,.
CC(=O)NCCNc1ccc([N+](=O)[O-])cn1,.,.,.,.,.,.
OCCC1CN(Cc2cnc(-c3ccc(Cl)cc3)nc2)CCN1C1CCCCC1 (stereo not given),.,.,28,.,16,.
OC[C@H]1O[C@H](n2cnc3c(NC4CCCC4)nc(Cl)nc32)[C@@H](O)[C@@H]1O,.,/,/,/,/,/
O=C(CSc1nnc(-c2cccs2)n1CC1CCCO1)N1CCCC1 (stereo not given),.,.,.,.,.,/
COc1ccc(N2CCN(C(=O)/C=C/c3ccco3)CC2)cc1,.,.,.,.,.,18µM
CCn1cnc2c(oc3ccccc32)c1=O,.,.,.,.,24,.
Cn1nnnc1SCc1ccc(CSc2nnnn2C)cc1,.,.,.,.,.,/
O=C(CCc1cn(Cc2ccccc2Cl)c2ccccc12)NC1CCCCC1,/,.,/,/,/,.
Cc1cnc(C(=O)NC2CCSc3ccccc32)cn1 (stereo not given),.,.,.,.,.,.
CCOC(=O)c1c(NC(=O)c2cc(C)oc2C)sc(C(=O)Nc2ccc(Cl)cc2)c1C,.,.,.,.,24,.
O=C(CSc1nc2ccccc2[nH]1)c1c[nH]c2ccccc12,.,.,71.9,.,29.2,/
COc1cc(C)ccc1OCc1cc(C(=O)N2CCCCCC2)no1,.,.,63.9,.,30.1,.
SMILES,Giardia FBPA inh,TbPYK inhibitor,Shiga inhibitor,LmPK inhibitor,CHX counter,Sm TGR block
CCOc1ccccc1NC(=O)c1cnc(N2CCOCC2)c2ccccc12,/,.,/,/,/,.
Cc1cc(C)c2nc(N3CCC(C(=O)NCC4CCCO4)CC3)sc2c1 (stereo not given),/,.,.,.,21,.
Cc1ccc(OCCOCCn2cnc3ccccc3c2=O)c([N+](=O)[O-])c1,.,.,.,.,.,.
Cc1ccc(OCCOC(=O)Nc2ccccc2)cc1,.,.,.,.,.,.
O=C(CN1C(=O)S/C(=C\c2ccc(F)cc2)C1=O)Nc1cccc(S(=O)(=O)NCc2ccco2)c1,.,.,138,.,67,.
O=[N+]([O-])c1ccc(NC(=S)N2CCCC2)cc1,.,.,.,.,.,.
O=C(Nc1ccc(NC(=O)c2cccs2)cc1)c1ccc2c(c1)OCCO2,.,.,.,.,.,.
O=C(Nc1c(-c2ccc(F)cc2)nc2ccccn12)c1ccccc1F,/,.,/,/,/,.
CCOC(=O)C1CCN(C(c2cccc(F)c2)c2c(O)cc(C)n(Cc3ccco3)c2=O)CC1 (stereo not given),/,.,/,/,/,10µM
CCOc1ncccc1C(=O)Nc1cc(S(=O)(=O)N2CCCCC2)ccc1OC,/,.,/,/,/,.
Cc1ccc(C(=O)/C=C/c2cn(CC(O)CN3CCOCC3)c3ccccc23)cc1 (stereo not given),.,.,.,.,29.7,.
CCOc1ccc(NC(=O)CN(C)C(=O)C(C)N2C(=O)c3ccccc3C2=O)cc1OCC (stereo not given),/,.,/,/,/,.
Cc1occc1C(=O)N/N=C/c1ccc(OCc2ccccc2)cc1,.,.,63.5,?,45.3,.
CCOC(=O)C1CC(c2ccccc2)=NN1c1ccccc1 (stereo not given),/,.,/,/,/,/
Cc1c(C(=O)N2CCN(c3ccccc3)CC2)oc2c(F)cccc12,/,.,.,.,32,.
COc1ccc(C2C(C(=O)c3ccco3)=C(O)C(=O)N2c2nnc(C)s2)cc1 (stereo not given),?,.,76,.,55,/
O=C(Nc1ccc(F)cc1)C1CCCCC1,.,.,.,.,.,.
C/C(=N\NC(=O)c1c(Cl)cnn1C)c1ccc(NC(=O)c2ccncc2)cc1,.,.,.,.,16,.
O=C1c2ccccc2C(Nc2ccccc2)N1Cc1ccc2c(c1)OCO2 (stereo not given),.,.,.,.,.,.
Cc1noc(C)c1C(=O)Nc1ccc(-c2nnc3n2CCCCC3)cc1,/,.,/,/,/,.
CCOc1cc(C=NN=C2c3ccccc3-c3ccccc32)ccc1O,/,.,/,/,/,/
CCCCC(CC)COC(=O)/C=C/c1ccc(OC)cc1 (stereo not given),/,.,/,/,/,/
COc1cc2cc(CCOC(=O)c3ccc(C#N)cc3)oc(=O)c2cc1OC,/,.,/,/,/,?
O=[N+]([O-])c1ccccc1CN1CCN(S(=O)(=O)c2ccccc2)CC1,/,.,/,/,/,/
CCn1c(C)nc2cc(OC)ccc21,.,.,.,.,.,.
SMILES,Giardia FBPA inh,TbPYK inhibitor,Shiga inhibitor,LmPK inhibitor,CHX counter,Sm TGR block
CCOC(=O)C1(C)CCCN(C(=O)c2ccc3ccccc3c2)C1 (stereo not given),/,.,/,/,/,/
O=[N+]([O-])c1ccc(/C=N/Nc2nc3ccccc3o2)cc1,?,.,48.2,.,31.3,.
CCOc1ccc(CCNC(=O)Nc2cccc(OC)c2)cc1OCC,.,.,.,.,.,.
CNC(=O)c1ccccc1Nc1ccc(SC(F)F)cc1,.,.,24,.,23,.
N/C(=N\OC(=O)c1ccc2ccccc2c1)c1ccccn1,.,?,.,14.1µM,.,.
C[C@H]1COc2cc(N3CCC[C@@H]3CO)ccc2S(=O)(=O)N1,/,.,/,/,/,/
COc1ccc(C(c2sc3ncnn3c2O)N2CC(C)OC(C)C2)cc1OC (stereo not given),.,.,.,.,16.8,.
COc1ccccc1-c1nc(NCc2cnc(C)cn2)c2ccccc2n1,.,/,/,/,/,/
COc1ccc(NC(=O)CCNS(=O)(=O)c2cccc(C(C)=O)c2)cc1S(N)(=O)=O,.,.,.,.,.,.
Cn1c(SC2=CS(=O)(=O)c3ccccc32)nc2ccccc21,.,.,.,.,.,39.8µM
CCN1CCN(C(=S)Nc2ccc(Cl)cc2Cl)CC1,.,.,.,.,25,.
CCCNc1c(N)c(=O)oc2ccccc12,.,.,.,.,.,.
c1ccc(-c2[nH]c(-c3ccccc3)[n+](CC3CO3)c2-c2ccccc2)cc1 (stereo not given),.,.,.,.,49.6,.
C=CCN1C=CC(=CC=C(C#N)C#N)C=C1,.,.,74,.,21,.
